The results in this text go back to PubChem BioAssay (NCATS).

Records with an inconclusive call do not appear. Activity calls are given as the source filed them. Unless noted, calls come from the whole dose curve.

Assay [1] can be described thus: qHTS for Inhibitors of the Functional Ribonucleoprotein Complex (vRNP) of Lassa (LASV) Arenavirus: LASV Primary Screen - GLuc reporter signal (AID 1347082; calls by dose curve; tested in HEK293 reporter line; note: series mostly up to about 57 µM; % is set by controls: 0 for no effect and ±100 for the full control effect; nearly all actives have a fitted effect of over 60% in size).
The nature of assay [2]: qHTS for Inhibitors of the Functional Ribonucleoprotein Complex (vRNP) of Lassa (LASV) Arenavirus: Viability assay - alamar blue signal for LASV Primary Screen (AID 1347083; calls by dose curve; tested in HEK293 reporter line; note: nearly all actives have a fitted effect of over 80% in size; note: potency is the fitted concentration of half-maximal effect).
In assay [3] the target is Nucleoprotein (Lymphocytic choriomeningitis virus (strain Armstrong)) (UniProt P09992). Description: qHTS for Inhibitors of the Functional Ribonucleoprotein Complex (vRNP) of Lymphocytic Choriomeningitis Arenaviruses (LCMV): LCMV Primary Screen - GLuc reporter signal (AID 1347086). Note: series mostly up to about 57 µM; % is set by controls: 0 for no effect and ±100 for the full control effect; nearly all actives have a fitted effect of over 70% in size.
Chain of Nucleoprotein (Lymphocytic choriomeningitis virus (strain Armstrong)) (P09992 whole entry, looked up): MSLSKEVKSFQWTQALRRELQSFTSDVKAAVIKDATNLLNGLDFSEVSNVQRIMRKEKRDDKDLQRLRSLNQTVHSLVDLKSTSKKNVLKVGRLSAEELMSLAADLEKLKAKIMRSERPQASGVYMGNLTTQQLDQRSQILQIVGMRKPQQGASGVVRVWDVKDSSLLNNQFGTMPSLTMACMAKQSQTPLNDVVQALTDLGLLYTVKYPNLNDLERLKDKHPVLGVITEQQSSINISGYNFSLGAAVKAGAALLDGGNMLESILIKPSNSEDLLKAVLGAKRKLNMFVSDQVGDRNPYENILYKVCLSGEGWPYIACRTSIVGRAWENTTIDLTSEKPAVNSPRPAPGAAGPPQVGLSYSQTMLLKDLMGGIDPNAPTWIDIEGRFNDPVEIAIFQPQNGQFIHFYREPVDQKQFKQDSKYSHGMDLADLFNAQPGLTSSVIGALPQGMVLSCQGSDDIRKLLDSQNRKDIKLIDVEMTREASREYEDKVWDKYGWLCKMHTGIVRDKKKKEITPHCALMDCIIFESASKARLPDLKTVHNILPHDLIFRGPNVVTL
Assay [4] is described as follows: Cytotoxicity counterscreen for inhibitors of SARS-CoV-2 cell entry (AID 1645845). Note: series mostly up to about 57 µM; % is set by controls: 0 for no effect and ±100 for the full control effect; nearly all actives have a fitted effect of over 50% in size. The gist of the method: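 HEK293-ACE2 cells (Expi293F stably expressing human ACE2) seeded overnight, then compound for 1 h plus 48 h at 37C. Viability as ATP content by luminescence; normalized to wells with cells and media-only wells.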
Assay [5] in a line: Inducers of the Endoplasmic Reticulum Stress Response (ERSR) in human glioma: Validation (AID 504836; active = well fitted curve in the direction sought with a large enough effect; an effect the other way counts as inactive or inconclusive; note: 0% is about no effect). In outline:
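Stably transfected U87-MG glioma cells carrying a GRP78-based luciferase sensor; 16 h compound incubation. Luminescence end-point read 10 min after Bright-Glo addition at room temperature.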

In assay [6] the target is Estrogen receptor (Homo sapiens) (UniProt P03372). In words: qHTS assay for small molecule antagonists of estrogen receptor alpha signaling (AID 588513; active = well fitted curve in the direction sought with a large enough effect in the signal ratio, with a control signal flat, not every such curve was filed as active; the % refers to the signal ratio; note: % is set by controls: 0 for no effect and ±100 for the full control effect). In outline:
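Antagonist-mode qHTS in ER-alpha-UAS-bla HEK 293 cells: compound titration, 0.5nM estradiol for 18 h, CCF4 fluorescence, Hill-derived IC50.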

The target of assay [7] is Androgen receptor (Homo sapiens) (UniProt P10275). In words: qHTS assay for small molecule agonists of androgen receptor signaling (AID 588515; active = well fitted curve in the direction sought with a large enough effect in the signal ratio, with a control signal flat; the % refers to the signal ratio; note: % is set by controls: 0 for no effect and ±100 for the full control effect). As to conditions: AR-UAS-bla HEK293, beta-lactamase ratio, agonist 16 h; stronger effect = higher value. The gist of the method: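 EC50 and efficacy came from Hill fits of titrations (up to 92 uM) normalized to 30 nM R1881 as 100% and DMSO as 0%. Compound exposure was 16 h at 37 C on AR-UAS-bla HEK293 cells, with a 405/460/530 nm CCF4 fluorescence read.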
Chain of Androgen receptor (Homo sapiens) (P10275 whole entry, looked up): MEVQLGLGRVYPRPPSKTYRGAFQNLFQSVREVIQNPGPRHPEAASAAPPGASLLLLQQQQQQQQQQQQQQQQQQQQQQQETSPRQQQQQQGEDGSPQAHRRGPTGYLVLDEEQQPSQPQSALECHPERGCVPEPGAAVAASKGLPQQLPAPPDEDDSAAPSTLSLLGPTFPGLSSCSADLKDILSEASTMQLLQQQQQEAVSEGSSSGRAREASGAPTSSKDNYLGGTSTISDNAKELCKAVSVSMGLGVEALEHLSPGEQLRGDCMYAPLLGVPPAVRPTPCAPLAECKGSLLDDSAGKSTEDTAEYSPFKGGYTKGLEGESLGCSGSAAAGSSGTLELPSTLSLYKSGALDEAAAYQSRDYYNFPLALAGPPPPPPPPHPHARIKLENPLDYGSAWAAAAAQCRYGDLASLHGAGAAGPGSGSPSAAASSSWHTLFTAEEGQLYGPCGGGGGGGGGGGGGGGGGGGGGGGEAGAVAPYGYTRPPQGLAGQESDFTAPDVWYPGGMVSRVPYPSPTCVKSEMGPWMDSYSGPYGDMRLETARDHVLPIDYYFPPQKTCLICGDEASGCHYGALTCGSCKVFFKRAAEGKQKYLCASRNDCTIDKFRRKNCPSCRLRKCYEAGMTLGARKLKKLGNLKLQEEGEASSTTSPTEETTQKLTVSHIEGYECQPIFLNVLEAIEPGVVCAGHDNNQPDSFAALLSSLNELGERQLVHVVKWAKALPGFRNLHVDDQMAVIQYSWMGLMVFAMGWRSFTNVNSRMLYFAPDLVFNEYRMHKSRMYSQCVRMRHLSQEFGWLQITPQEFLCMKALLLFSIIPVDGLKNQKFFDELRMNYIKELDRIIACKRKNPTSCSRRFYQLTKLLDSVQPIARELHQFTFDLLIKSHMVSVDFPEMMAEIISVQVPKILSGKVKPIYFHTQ

Assay [8] has the same target. Description: qHTS assay for small molecule antagonists of androgen receptor signaling (AID 588516; active = well fitted curve in the direction sought with a large enough effect in the signal ratio, with a control signal flat, not every such curve was filed as active; the % refers to the signal ratio; note: % is set by controls: 0 for no effect and ±100 for the full control effect). The gist of the method:
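Compounds tested in titration against 10 nM R1881 in AR-responsive bla reporter HEK 293 cells; CCF4 fluorescence (460/530 nm) after 16 h exposure gave IC50 and efficacy.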

Assay [9] addresses Bile acid receptor (Homo sapiens) (UniProt Q96RI1). In words: qHTS assay for small molecule antagonists of farnesoid X receptor signaling (AID 588526). Note: % is set by controls: 0 for no effect and ±100 for the full control effect. The gist of the method:
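Antagonist mode: titrated compounds tested against chenodeoxycholic acid stimulation (normalized to 50 uM CDCA and DMSO) in GeneBLAzer HEK293T cells for 16 h. Beta-lactamase read by CCF4 fluorescence; IC50 from Hill fits.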

Assay [10] addresses Glucocorticoid receptor (Homo sapiens) (UniProt P04150). In words: qHTS assay for small molecule agonists of glucocorticoid receptor signaling (AID 588532; active = well fitted curve in the direction sought with a large enough effect in the signal ratio, with a control signal flat; the % refers to the signal ratio;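 note: 100% = dexamethasone at 0.1 µM and 0% = DMSO only wells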). As to conditions: HeLa MMTV-bla, beta-lactamase ratio, agonist, 18 h; stronger effect = higher value; percent of dexamethasone control, DMSO zero. The gist of the method: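 HeLa GRE-bla reporter cells; 18 h compound exposure at 37 C; 2 h CCF4 loading at room temperature; fluorescence at 460 and 530 nm; EC50 by Hill equation.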

For assay [11] the target is unchanged. Description: qHTS assay for small molecule antagonists of glucocorticoid receptor signaling (AID 588533; active = well fitted inhibition curve with a large enough effect in the signal ratio, with a control signal flat, not every such curve was filed as active; the % refers to the signal ratio; note: % is set by controls: 0 for no effect and ±100 for the full control effect). The gist of the method: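 Antagonist-mode qHTS: compound titrations added to GRE-bla HeLa cells, then dexamethasone 2 nM final; 18 h, 37 C. CCF4 FRET fluorescence normalized to dexamethasone and DMSO; IC50 from Hill fit.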
For assay [12], the target named is Peroxisome proliferator-activated receptor delta (Homo sapiens) (UniProt Q03181). In words: qHTS assay for small molecule agonists of peroxisome proliferator-activated receptor delta signaling (AID 588534).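 Note: 0% = DMSO basal wells and 100% = positive control agonist at 10 µM.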 The gist of the method:
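Fluorescence from CCF4 substrate cleavage by beta-lactamase reporter, read 2 hrs at RT, measured agonist activity. Compounds were tested with 18 hrs exposure at 37 C. Concentration-response data fitted to Hill equation.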

Assay [13] in a line: qHTS assay for small molecule antagonists of peroxisome proliferator-activated receptor delta signaling (AID 588535; active = well fitted inhibition curve with a large enough effect in the signal ratio, with a control signal flat, not every such curve was filed as active; the % refers to the signal ratio;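 for max response: cells co-treated with a PPAR-delta agonist as stimulator during compound exposure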). As to conditions: HEK293T PPARd-UAS-bla, beta-lactamase FRET ratio, 18 h; 460 nm channel. In outline:
(§1)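 Antagonist-mode beta-lactamase reporter (GeneBLAzer PPAR-delta-UAS-bla) in HEK293T cells, 2% charcoal/dextran FBS, 4000 cells/well. Compound titrations, 18 h at 37 C; CCF4 ratio read, IC50 and efficacy from Hill fits.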

For assay [14], the target named is Peroxisome proliferator-activated receptor delta (Homo sapiens) (UniProt Q03181). Described as above. In outline:
as §1

The target of assay [15] is Peroxisome proliferator-activated receptor gamma (Homo sapiens) (UniProt P37231). Description: qHTS assay for small molecule agonists of peroxisome proliferator-activated receptor gamma signaling (AID 588536; active = well fitted curve in the direction sought with a large enough effect in the signal ratio, with a control signal flat, not every such curve was filed as active; the % refers to the signal ratio;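 note: 0% = DMSO basal wells and 100% = rosiglitazone at 2 µM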). In outline: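 HEK293 UAS-bla reporter line, 1% charcoal/dextran FBS; titration, 16 h, 37 C; CCF4 loading 2 h RT; fluorescence 460/530 nm. Normalized to rosiglitazone 2 uM = 100%, DMSO = 0%.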
Chain of Peroxisome proliferator-activated receptor gamma (Homo sapiens) (P37231 whole entry, looked up): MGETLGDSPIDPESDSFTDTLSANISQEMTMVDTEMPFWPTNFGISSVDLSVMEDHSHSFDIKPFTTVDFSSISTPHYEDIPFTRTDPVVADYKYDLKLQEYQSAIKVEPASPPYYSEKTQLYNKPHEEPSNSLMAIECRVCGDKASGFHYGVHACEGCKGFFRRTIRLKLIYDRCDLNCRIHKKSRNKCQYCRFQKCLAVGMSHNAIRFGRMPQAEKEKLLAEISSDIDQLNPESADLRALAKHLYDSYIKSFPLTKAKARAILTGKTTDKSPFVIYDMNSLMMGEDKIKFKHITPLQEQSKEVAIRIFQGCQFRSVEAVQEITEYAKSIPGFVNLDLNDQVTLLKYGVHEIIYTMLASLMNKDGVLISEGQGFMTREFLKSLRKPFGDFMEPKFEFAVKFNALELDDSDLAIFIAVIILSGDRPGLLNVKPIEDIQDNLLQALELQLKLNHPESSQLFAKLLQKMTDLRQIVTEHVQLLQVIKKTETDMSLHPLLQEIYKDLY

The target is the same in assay [16]. Description: qHTS assay for small molecule antagonists of peroxisome proliferator-activated receptor gamma signaling (AID 588537; active = well fitted inhibition curve with a large enough effect in the signal ratio, with a control signal flat, not every such curve was filed as active; the % refers to the signal ratio;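 note: reporter cells co-stimulated with 50 nM rosiglitazone agonist during compound treatment; % of control where 0% means no effect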). The gist of the method:
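PPARγ-UAS-bla HEK293 cells (3000/well) in 1% charcoal/dextran-stripped FBS are treated with compound, then stimulated with 50 nM rosiglitazone for 16 h at 37 °C. Read-out is CCF4 β-lactamase fluorescence after 2 h at RT. IC50 comes from Hill fits normalised to rosiglitazone and DMSO.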

A short description of assay [17]: qHTS assay for small molecule agonists of retinoid X receptor alpha signaling (AID 588544).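 For activation: 0% = DMSO basal wells and 100% = reference agonist.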 As to conditions: HEK293T RXRa-UAS-bla, beta-lactamase reporter, 18 h; 530 nm emission.
Assay [18] deals with Retinoic acid receptor RXR-alpha (Homo sapiens) (UniProt P19793). Described as above.
Chain of Retinoic acid receptor RXR-alpha (Homo sapiens) (P19793 whole entry, looked up): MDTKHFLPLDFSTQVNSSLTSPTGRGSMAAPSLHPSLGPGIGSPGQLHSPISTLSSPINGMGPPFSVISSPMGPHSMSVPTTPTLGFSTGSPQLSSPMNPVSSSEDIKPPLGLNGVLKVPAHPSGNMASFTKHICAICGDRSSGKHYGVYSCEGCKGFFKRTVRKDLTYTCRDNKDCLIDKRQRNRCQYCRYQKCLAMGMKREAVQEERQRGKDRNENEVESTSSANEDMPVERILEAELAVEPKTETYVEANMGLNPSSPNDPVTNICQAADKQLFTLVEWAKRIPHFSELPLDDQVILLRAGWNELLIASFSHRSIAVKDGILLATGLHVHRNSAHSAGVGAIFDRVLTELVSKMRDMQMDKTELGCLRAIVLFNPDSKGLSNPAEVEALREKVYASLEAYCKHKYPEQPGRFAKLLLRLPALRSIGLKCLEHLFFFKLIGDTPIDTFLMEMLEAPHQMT
The target of assay [19] is Thyroid hormone receptor beta (Homo sapiens) (UniProt P10828). Description: qHTS assay for small molecule agonists of thyroid hormone receptor beta signaling (AID 588545). In outline: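 In this cell-based screen, titrated compounds act on HEK 293 cells held in medium with 2% charcoal/dextran FBS, NEAA and pyruvate for 18 hrs at 37 C. Responses are expressed relative to T3 (10 nM) as 100% and basal DMSO as 0%.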
Chain of Thyroid hormone receptor beta (Homo sapiens) (P10828 whole entry, looked up): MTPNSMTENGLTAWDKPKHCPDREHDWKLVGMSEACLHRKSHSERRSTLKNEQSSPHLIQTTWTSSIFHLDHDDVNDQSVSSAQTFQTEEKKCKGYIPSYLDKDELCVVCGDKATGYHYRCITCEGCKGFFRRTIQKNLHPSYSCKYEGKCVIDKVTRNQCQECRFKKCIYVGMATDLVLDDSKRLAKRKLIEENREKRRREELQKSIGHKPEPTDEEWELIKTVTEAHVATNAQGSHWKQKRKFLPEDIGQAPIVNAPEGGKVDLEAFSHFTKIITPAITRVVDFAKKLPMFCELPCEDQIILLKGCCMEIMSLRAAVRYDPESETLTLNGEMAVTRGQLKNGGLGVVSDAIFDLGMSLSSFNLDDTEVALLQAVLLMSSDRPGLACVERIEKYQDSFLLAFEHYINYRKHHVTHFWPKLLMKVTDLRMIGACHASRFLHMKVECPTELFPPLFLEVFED

The nature of assay [20]: qHTS assay for small molecule antagonists of retinoid X receptor alpha signaling (AID 588546; active = well fitted inhibition curve with a large enough effect in the signal ratio, with a control signal flat, not every such curve was filed as active; the % refers to the signal ratio). As to conditions: HEK293T RXRa-UAS-bla, beta-lactamase ratio, antagonist mode; measured here: W530 green channel, cytotoxicity proxy. The gist of the method: (§2)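 Beta-lactamase reporter inhibition, read as CCF4 fluorescence ratio (ex 405, em 460/530 nm) after 2 h at RT. HEK293T UAS-bla cells, 2500/well, were stimulated with 9-cis-RA at 500 or 100 nM final alongside test compound for 18 h at 37 C.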

Assay [21] concerns the target Retinoic acid receptor RXR-alpha (Homo sapiens) (UniProt P19793). The description is as above. As to conditions: HEK293T RXRa-UAS-bla, beta-lactamase ratio, antagonist mode. In outline:
as §2

For assay [22], the target named is Thyroid hormone receptor beta (Homo sapiens) (UniProt P10828). In words: qHTS assay for small molecule antagonists of thyroid hormone receptor beta signaling (AID 588547; active = well fitted inhibition curve with a large enough effect in the signal ratio, with a control signal flat, not every such curve was filed as active; the % refers to the signal ratio). The conditions noted are these: TR-UAS-bla HEK293, beta-lactamase ratio, antagonist mode, 18 h. The gist of the method: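 TR-UAS-bla GripTite HEK293 cells in 2% charcoal/dextran FBS medium; compounds 0.59 nM to 92 uM with T3 at 0.4nM final, 18 h at 37 C. Beta-lactamase read by CCF4 fluorescence (460/530 nm); Hill fits gave IC50 and efficacy.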

The nature of assay [23]: qHTS assay for small molecule agonists of the antioxidant response element (ARE) signaling pathway (AID 651741; active = well fitted activation curve with a large enough effect in the signal ratio; the % refers to the signal ratio; note: % of control where 0% means no effect). In outline: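 CellSensor ARE-bla HepG2 cells (2,000/well) carrying ARE-driven beta-lactamase, exposed 16 h at 37 C. LiveBLAzer B/G FRET substrate added for 2 h at room temperature; fluorescence intensity read.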
A short description of assay [24]: qHTS assay for small molecule activators of the nuclear factor-kappa B (NF-kB) signaling pathway (AID 651749; active = well fitted activation curve with a large enough effect in the signal ratio; the % refers to the signal ratio; note: series mostly up to about 77 µM; % of control where 0% means no effect). As to conditions: NF-kB-bla ME-180 cells, beta-lactamase FRET ratio, 16 h; activation: stronger effect = higher value. The gist of the method:
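NF-kB-bla ME-180 cells carrying a beta-lactamase reporter under an NF-kB response element, 2,000 cells/well, exposed to compound for 16 hr at 37C; FRET-based beta-lactamase fluorescence read-out of pathway activation.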

Assay [25] has as its target Peroxisome proliferator-activated receptor alpha (Homo sapiens) (UniProt Q07869). In words: qHTS assay for small molecule agonists of the peroxisome proliferator-activated receptor alpha (PPARalpha) signaling pathway (AID 651778; active = well fitted curve in the direction sought with a large enough effect; an effect the other way counts as inactive or inconclusive; note: % of control where 0% means no effect). The conditions noted are these: PathHunter PPARalpha complementation, chemiluminescence, 6 h; stronger effect = higher value. In outline: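 Enzyme-fragment complementation assay in which ligand-bound PPARalpha translocates and forms an active enzyme that generates chemiluminescence. Cells were plated overnight, exposed to compound for 6 hr at 37 C, and then given detection reagent for 60 min at room temperature.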

Assay [26] in a line: qHTS assay for small molecule agonists of the antioxidant response element (ARE) signaling pathway measured by Nrf2-dependant transcriptional activity (AID 720636; active = well fitted curve in the direction sought with a large enough effect in the repeat runs; an effect the other way counts as inactive or inconclusive; note: % of control where 0% means no effect). In outline:
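ARE-luc HepG2 cells carrying an Nrf2-responsive luciferase reporter, in medium with 1% dialyzed FBS, exposed to compound for 16 hr at 37 C, 5% CO2. Luminescence read 30 min after ONE-Glo addition.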

A short description of assay [27]: qHTS assay for small molecule agonists of the antioxidant response element (ARE) signaling pathway measured by Nrf2-dependant transcriptional activity - cell viability counter screen (AID 720653; active = well fitted curve in the direction sought with a large enough effect in the repeat runs; an effect the other way counts as inactive or inconclusive; note: % is set by controls: 0 for no effect and ±100 for the full control effect). The conditions noted are these: ARE-bla HepG2 viability, CellTiter-Glo ATP luminescence, 16 h; max response: stronger effect = lower value. In outline: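 ARE-bla HepG2 cells treated with compounds for 16 h at 37C; this counter screen measures viability as intracellular ATP by CellTiter-Glo luminescence after 30 min at room temperature.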

Assay [28] in a line: qHTS assay for cell viability of HEK293 cells (AID 743288; active = well fitted curve in the direction sought with a large enough effect; an effect the other way counts as inactive or inconclusive; note: % is set by controls: 0 for no effect and ±100 for the full control effect; nearly all actives have a fitted effect of over 50% in size). The conditions noted are these: ATP luminescence (CellTiter-Glo), 18 h; max response: stronger effect = lower value. The gist of the method: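 Luminescent ATP quantitation served as the viability read-out. Cells (parental HEK293, 2,000/well) received compounds after at least 5 h at 37 C and were exposed for 18 h before a 30 min room-temperature reagent step.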

Assay [29] in a line: qHTS assay for cell viability of the p53RE-bla HCT-116 cell line (AID 743292; active = well fitted curve in the direction sought with a large enough effect; an effect the other way counts as inactive or inconclusive; note: % is set by controls: 0 for no effect and ±100 for the full control effect; nearly all actives have a fitted effect of over 55% in size). In outline:
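CellSensor p53RE-bla HCT-116 cells (4,000/well) pre-incubated 5 h at 37 C, then exposed to compounds in DMSO for 16 h at 37 C. Viability read as ATP content by CellTiter-Glo luminescence after 30 min at room temperature.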

Assay [30] concerns the target Nuclear receptor subfamily 1 group I member 2 (Rattus norvegicus) (UniProt Q9R1A7). Description: qHTS assay for small molecule activators of the rat pregnane X receptor (rPXR) signaling pathway (AID 651751; call rule not given here; note: 0% is about no effect). The conditions noted are these: rPXR reporter cells, luciferase (One-Glo), 24 h.
A short description of assay [31]: qHTS assay for small molecule activators of the human pregnane X receptor (PXR) signaling pathway (AID 720659; call rule not given here; note: 0% is about no effect).

Chain of Peroxisome proliferator-activated receptor delta (Homo sapiens) (Q03181 whole entry, looked up): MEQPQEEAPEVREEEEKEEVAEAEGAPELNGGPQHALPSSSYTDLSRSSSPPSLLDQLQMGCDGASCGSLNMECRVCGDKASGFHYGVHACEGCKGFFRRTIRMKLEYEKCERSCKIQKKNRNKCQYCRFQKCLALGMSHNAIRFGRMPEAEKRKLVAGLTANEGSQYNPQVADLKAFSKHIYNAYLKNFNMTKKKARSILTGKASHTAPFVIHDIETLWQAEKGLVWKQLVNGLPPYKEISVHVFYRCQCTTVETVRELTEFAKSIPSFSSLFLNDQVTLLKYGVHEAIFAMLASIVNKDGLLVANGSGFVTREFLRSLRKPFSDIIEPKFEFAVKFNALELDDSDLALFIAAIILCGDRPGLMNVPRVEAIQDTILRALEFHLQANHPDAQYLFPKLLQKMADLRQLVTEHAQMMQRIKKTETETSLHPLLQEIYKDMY
Chain of Glucocorticoid receptor (Homo sapiens) (P04150 whole entry, looked up): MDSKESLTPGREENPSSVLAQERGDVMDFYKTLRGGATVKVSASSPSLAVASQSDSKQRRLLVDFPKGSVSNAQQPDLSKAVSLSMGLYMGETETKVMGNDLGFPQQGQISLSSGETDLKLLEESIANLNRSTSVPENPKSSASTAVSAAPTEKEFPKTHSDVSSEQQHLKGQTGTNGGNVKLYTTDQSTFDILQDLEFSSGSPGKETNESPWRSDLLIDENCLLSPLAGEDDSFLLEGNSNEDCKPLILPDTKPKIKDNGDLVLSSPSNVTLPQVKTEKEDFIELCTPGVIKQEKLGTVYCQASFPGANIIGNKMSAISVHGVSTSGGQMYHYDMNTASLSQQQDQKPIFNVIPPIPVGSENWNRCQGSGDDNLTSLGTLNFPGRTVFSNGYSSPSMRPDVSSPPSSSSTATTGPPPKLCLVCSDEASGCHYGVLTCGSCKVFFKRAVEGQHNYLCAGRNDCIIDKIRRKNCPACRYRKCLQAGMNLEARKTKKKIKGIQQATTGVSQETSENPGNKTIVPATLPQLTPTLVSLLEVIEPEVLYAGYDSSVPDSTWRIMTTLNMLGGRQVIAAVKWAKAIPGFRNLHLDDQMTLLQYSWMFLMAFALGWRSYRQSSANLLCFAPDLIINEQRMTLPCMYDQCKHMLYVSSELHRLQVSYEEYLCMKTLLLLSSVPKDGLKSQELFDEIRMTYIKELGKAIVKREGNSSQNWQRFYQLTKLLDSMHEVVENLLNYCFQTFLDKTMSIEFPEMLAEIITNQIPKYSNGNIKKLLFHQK
Chain of Peroxisome proliferator-activated receptor alpha (Homo sapiens) (Q07869 whole entry, looked up, the tested form may be a part): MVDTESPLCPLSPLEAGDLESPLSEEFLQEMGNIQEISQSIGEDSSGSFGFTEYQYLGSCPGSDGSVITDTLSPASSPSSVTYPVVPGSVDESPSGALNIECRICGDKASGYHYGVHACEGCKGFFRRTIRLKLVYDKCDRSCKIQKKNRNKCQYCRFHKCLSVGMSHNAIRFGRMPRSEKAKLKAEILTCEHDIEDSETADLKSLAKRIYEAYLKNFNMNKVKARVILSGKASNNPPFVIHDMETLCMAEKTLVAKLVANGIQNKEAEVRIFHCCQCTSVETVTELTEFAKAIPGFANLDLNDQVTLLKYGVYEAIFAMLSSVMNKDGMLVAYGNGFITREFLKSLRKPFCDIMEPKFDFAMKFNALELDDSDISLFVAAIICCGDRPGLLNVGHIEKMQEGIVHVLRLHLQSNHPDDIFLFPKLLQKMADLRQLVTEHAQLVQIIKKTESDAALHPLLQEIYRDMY
Chain of Nuclear receptor subfamily 1 group I member 2 (Rattus norvegicus) (Q9R1A7 whole entry, looked up): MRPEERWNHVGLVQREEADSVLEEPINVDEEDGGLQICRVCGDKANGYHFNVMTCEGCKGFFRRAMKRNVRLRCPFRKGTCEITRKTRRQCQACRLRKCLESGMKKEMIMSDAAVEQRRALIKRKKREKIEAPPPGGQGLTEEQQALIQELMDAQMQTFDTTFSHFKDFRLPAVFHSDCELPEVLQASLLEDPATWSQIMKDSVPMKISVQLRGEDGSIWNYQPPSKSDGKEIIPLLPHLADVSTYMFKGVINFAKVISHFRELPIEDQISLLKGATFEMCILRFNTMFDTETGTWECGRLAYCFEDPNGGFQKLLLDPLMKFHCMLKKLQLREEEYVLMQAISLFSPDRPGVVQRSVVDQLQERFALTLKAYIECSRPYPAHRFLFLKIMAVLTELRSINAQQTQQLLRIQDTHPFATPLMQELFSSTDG

For the molecule `Cc1cc(Cl)ccc1OCCCC(=O)NO`, the Potency result in assay [1], in assay [3] and in [4] was “inactive” each time. Further, the Potency in [2] is 24.3 µM (active).

Take `CCNc1cc(NC2CCC(O)CC2)nc(Nc2ccc3c(ccn3Cc3ccccc3)c2)n1` (configuration not stated): the Potency entry in assay [1], in assay [2] and in [4] was “inactive” each time.

As to `OC[C@H]1O[C@@H](n2cnc3c(NC4CCCC4)ncnc32)[C@H](O)[C@@H]1O`, in assay [5], the outcome was inactive. Also, the Potency result in assay [1], in assay [2] and in [3] was “inactive” in each case.

For the molecule `CCCCOP(=O)(O)OCCCC`, the Potency entry in assay [6], in [9], in assay [11], in [12], in assay [16] and in assay [19] was “inactive” each time. For the same molecule, the Potency entry in assay [23] and in assay [26] was “inactive” each time. The activation in assay [7] is -1.97% (inactive); in assay [10] it was -1.37% (inactive); in assay [24] it was 1.33% (inactive). Besides, the molecule was called inactive in [8], in assay [14], in assay [15], in assay [18], in assay [29] and in assay [31]. Further, the max response in [13] is 24.1%; in assay [17] it was -20.1%; in [20] it was -2.61%; in [21], -17.7% (inactive); in assay [25], -1.16% (inactive); in assay [27], -8.15% (inactive). For the same molecule, the max response was -9.76% (inactive) in assay [28] and 5.92% (inactive) in assay [30]. Also, in assay [22], the activity change % (negative = inhibition) was 3.56% (inactive).
